# Compound activity: PubChem, several laboratories
# An excerpt weighted towards active compounds, which were near 0.51% of everything screened.
# Tat transport: E. coli Tat transport inhibition | E. coli MC4100 TorA-mCherry Tat export, fluorescence | inhibition, % at 10 µM | hit rate 0.036% among 340,000 | AID 488895;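 active means mean replicate inhibition at least 50% and at least half of replicates individually reaching 50%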;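 further: exported cargo escapes ClpAP degradation while cytoplasmic cargo is degraded and loses fluorescence; 0% = median of neutral control wells and 100% = median of NaSCN control wells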
# phage Ecoli inh: E. coli growth loss with phage present. growth absorbance. inhibition, % at 11.9 µM. hit rate 0.26% among 360,000; in the data active means inhibition above about 11%
# E coli growth-1: reduces bacterial viability in AddAB counter-screen. E. coli V3065 growth, OD600 absorbance, 18 h. inhibition, % at 11.9 µM. hit rate 0.27% among 330,000. AID 449728;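 active means inhibition above the campaign's mean inhibition across all tested compounds plus 3 SD, cut at about 9.9% in these data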;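 further: uninfected addAB+ strain grown without phage in ampicillin broth; 0% = DMSO wells and 100% = ciprofloxacin 0.95 µg/ml wells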
# AddAB inh: less growth of phage-infected E. coli with AddAB | E. coli expressing H. pylori AddAB, absorbance growth | inhibition, % at 11.9 µM | hit rate 0.29% among 330,000; in the data active means inhibition above about 12%;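 further: 0% = vehicle wells of infected cells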
# E coli growth-2: blocks Escherichia coli growth; OD600, 23 h; stronger effect = lower value; OD600 absorbance (no concentration beside the values); hit rate 0.21% among 330,000;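 active means OD600 absorbance below the run mean of sample wells minus 3.6 SD, in any replicate, cut at about 0.56 in these data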
# * hit, by the source's call; i = inactive; x = no result given; ! = a repeat was not active.
SMILES,Tat transport,phage Ecoli inh,E coli growth-1,AddAB inh,E coli growth-2
O=C(Nc1ccc(OC(F)(F)F)cc1)Nc1cccc([N+](=O)[O-])c1,-23.4,10.2,9.3,8.7,0.395*
CCC(CC)C1C(C#N)=C(N)Oc2cc(C)oc(=O)c21 (stereo not given),-2.3,0.3,2.9,4.2,0.658
Cc1cccc(C=NNC(=O)c2cccc(Cl)c2)n1,x,x,x,x,0.693
CN(CC(Cc1ccccc1)N(CCN(CCc1ccccc1)N=O)N=O)N=O (stereo not given),x,x,x,x,0.68
COc1ccc(N2C(=O)N3C(c4ccc(Cl)cc4)C4C(=O)N(C5CCCCC5)C(=O)C4[C@]3(Cc3ccc(Cl)cc3)C2=O)cc1 (stereo not given in full),x,x,x,x,0.723
C(=C\c1nc2ccccc2[nH]1)/c1ccccc1,4.0,2.0,-1.6,0.6,0.531*
C/C(C=NNc1nc2ccccc2[nH]1)=C\c1ccccc1,x,x,x,x,0.509*
Cc1ccc(NC(=O)CCC(=O)N/N=C/c2ccc([N+](=O)[O-])o2)cc1C,1.3,4.0,7.0,6.7,x
Cc1nc(N)c(Cc2ccc(Cl)cc2Cl)c(N)n1,-10.0,4.9,3.4,5.0,0.481*
CCN(CC)c1ccc(C(=C2C=CC(=[N+](CC)CC)C=C2)c2ccc(N(CC)CC)cc2)cc1,51.3*,-0.8,x,x,0.893
Cc1ccc(NC(=O)Nc2ncccc2C)cc1,9.6,3.9,2.2,3.8,0.709
CSC(=S)N/N=C/c1ccc(Br)cc1,-5.0,8.1,5.4,5.2,x
CC(=O)OCc1c(COC(C)=O)[n+](=O)c2ccccc2n1[O-],-10.3,10.1,5.9,9.0,0.469*
Cc1cn(C2CC(N=[N+]=[N-])C(CO)O2)c(=O)[nH]c1=O (stereo not given),x,x,x,x,0.062*
COC1=C(C)C(=O)C2=C(C1=O)C1C3CC4=C(C(=O)C(OC)=C(C)C4=O)C(CNC(=O)C(C)=O)N3C(C#N)C(C2)N1C (stereo not given),-8.9,15.3*,x,x,x
Cc1cccc(NC(=S)N/N=C/c2ccc([N+](=O)[O-])s2)c1,-10.1,10.8,19.2*,14.7*,x
NC(=O)NN=Cc1ccc([N+](=O)[O-])o1,x,x,x,x,0.064*
CSc1sccc1C=NO,x,x,x,x,0.635
CC(C)C(CCNC1CCN(C)CC1)c1ccc(Cl)cc1 (stereo not given),-21.1,2.9,-1.7,1.7,0.632
CCC(C)C(C(=O)N1CCN(C(=O)OC(C)(C)C)CC1)n1cc(CCCCNC(=O)OC(C)(C)C)nn1 (stereo not given),x,x,x,x,0.694
O=[N+]([O-])c1cccc(-c2ccc(/C=N/NC(=S)Nc3ccccc3)o2)c1,-3.7,1.0,10.2*,8.8,x
CCc1ccc(C=NNC(=O)C(=O)NCCCN2CCOCC2)cc1,x,x,x,x,0.682
CNCC(CC1CCCCC1)NCC(Cc1ccccc1)NCCC12CC3CC(CC(C3)C1)C2 (stereo not given),x,x,x,x,0.06*
O=[N+]([O-])c1cc(C(F)(F)F)ccc1N1CCN(S(=O)(=O)c2ccc3ccccc3c2)CC1,-1.2,-1.6,0.4,2.8,0.543*
Cc1nnc(NS(=O)(=O)c2ccc(F)cc2)s1,1.9,1.2,x,x,x
SMILES,Tat transport,phage Ecoli inh,E coli growth-1,AddAB inh,E coli growth-2
Oc1cc(Cl)cc(Cl)c1Cl,-1.3,-2.4,-1.9,1.4,0.266*
CCOC(=O)N1CCN(C(=O)c2cc3c(s2)-c2ccccc2OC3)CC1,3.5,3.6,1.6,0.2,0.7
O=c1c(Br)ccc(Br)cc1Br,6.3,7.3,x,x,0.523*
CC[n+]1c(/C=C/c2c[nH]c3ccccc23)ccc2cc(C)ccc21,-2.0,-0.8,x,x,0.463*
C=CCn1c(=O)c(C(=O)NCCNCC)c(O)c2ccccc21,-11.0,3.5,-3.2,-1.2,0.661
CCOC(=O)C1C2COc3ccc(OC)cc3C2N2C(=O)c3ccc(F)cc3NC(=O)[C@@]12C (stereo not given in full),x,x,x,x,0.68
OC(c1cc(C(F)(F)F)nc2c(C(F)(F)F)cccc12)C1CCCCN1 (stereo not given),0.5,6.4,0.9,-2.1,0.424*
O=C(NNC(=O)c1cc(F)c(F)cc1Cl)c1ccc(NS(=O)(=O)c2cccs2)cc1,5.4,0.6,1.4,-0.8,0.646
COc1ccc(C(NC(=O)c2cccnc2)c2cc(Cl)c3cccnc3c2O)cc1OC (stereo not given),-5.5,19.5*,23.3*,25.4*,0.673
O=C(Nc1cccs1)Nc1ccc(Br)cc1F,-5.1,10.7,3.8,5.3,0.485*
CC(C)(C)c1nnc(NN=Cc2ccccc2O)n(N)c1=O,x,x,x,x,0.624
Cc1ccc(S(=O)(=O)CC(=O)Nc2ncc([N+](=O)[O-])s2)cc1,4.1,-0.9,-2.5,0.2,0.639
CCOC(=O)C1C2COc3ccc(Cl)cc3C2N2C(=O)CN(Cc3ccc(F)cc3)C(=O)[C@@]12C (stereo not given in full),x,x,x,x,0.64
O=C(Nc1cccc(Cl)c1)c1cc(N=Nc2ccc([N+](=O)[O-])cc2Cl)ccc1O,-2.9,2.7,1.3,1.6,0.496*
CC(C)CC1CN=C(Nc2ccccc2)N1CCCCc1ccccc1 (stereo not given),x,x,x,x,0.668
COc1ccc2c(c1)OCC1C2N2C(=O)CN(CC3CCCO3)C(=O)[C@@]2(C)C1c1ccccc1 (stereo not given in full),x,x,x,x,0.7
Cc1ccccc1C=CC(=O)NCC(=O)N1CCC(N(C)C2CCCCC2C)CC1 (stereo not given),x,x,x,x,0.712
COc1ccc(NC(=O)Nc2cccc3ccccc23)c(OC)c1,-16.9,0.7,0.3,1.3,0.709
CC(=O)N1N=C(c2ccccc2)OC1c1ccc([N+](=O)[O-])s1 (stereo not given),-1.7,x,1.2,-2.2,0.511*
Cc1ccc(C=NNC(=O)c2ccc(Cn3cc(Br)c([N+](=O)[O-])n3)o2)o1,x,x,x,x,0.665
O=C(NC(=Nc1nc2ccccc2o1)NC(=O)c1ccccc1)c1ccccc1,-8.6,5.9,-0.4,1.0,0.646
CC1CN(C(C)CO)C(=O)c2cccc(NC(=O)C3CCCCC3)c2OC1CN(C)C(=O)NC1CCCCC1 (stereo not given),x,x,x,x,0.651
CC[n+]1ccc(/C=C/c2ccc(N(C)C)cc2)c2ccccc21,-299.6,-0.8,x,x,0.347*
COc1ccccc1C(=O)NC(=Nc1nc2ccccc2o1)NC(=O)c1ccccc1OC,-7.3,3.9,13.3*,14.0*,0.684
C=CCOC(=O)C1=CC(c2csc3ccccc23)CC(OCCCCO)O1 (stereo not given),x,x,x,x,0.671
